Shiga inhibitor: blocks Shiga toxin action in Vero cells; Vero cells, Shiga toxin protein synthesis inhibition reporter; inhibition, % at 38.7 µM; hit rate 9.2% among 290,000; in the data active = inhibition mostly above about 28%, no sharp cut-off; inactive = mostly below about 43%; note: 0% is about no effect
Lassa entry inh: Lassa virus entry inhibition; Lassa virus pseudotype entry inhibition, cell reporter; Potency, µM (top dose mostly 37.9 µM), without a hit: at the top dose activity change, negative = inhibition, most hits filed as inhibitors; hit rate 1.2% among 300,000; AID 540256; calls by dose curve; tested in HEK293 cells; note: potency is the fitted concentration of half-maximal effect; % is set by controls: 0 for no effect and ±100 for the full control effect; nearly all actives have a fitted effect of over 50% in size
Marburg entry inh: Marburg virus entry inhibition; Potency, µM (series often up to 37.8 µM), for inactives: top-dose activity change, negative = inhibition, actives largely listed as inhibitors; hit rate 1.8% among 300,000; Marburg virus pseudotyped entry inhibition, cell reporter; calls by dose curve; tested in HEK293 cells; note: potency is the fitted concentration of half-maximal effect; % is set by controls: 0 for no effect and ±100 for the full control effect
Cycloheximide cs: affects cycloheximide protein synthesis inhibition readout, counter-screen; cell reporter, cycloheximide protein synthesis inhibition counterscreen; max response, %; hit rate 12% among 300,000; AID 2314; in the data active = max response mostly above about 13%, no sharp cut-off; inactive = mostly below about 14%; note: read at 38.3 µM for the half of the compounds with a filed dose; 0% is about no effect
* = called active by the depositor; ? = inconclusive; . = not tested or not shown; [ ] = remark or other dose. Hits are enriched below; roughly 12% of the tested compounds scored in any of these assays.

SMILES | Shiga inhibitor | Lassa entry inh | Marburg entry inh | Cycloheximide cs
COc1ccc(NC(=O)CN2C(=O)NC(C)(c3ccccc3)C2=O)cc1Cl (centres undefined) | -6 | ? | -26%[46.1 µM] | 2
CC(C)(C)C(=O)Nc1nc(-c2ccccc2)ns1 | 84* | ? | ? | 58*
CCCCC(=O)Nc1cc(C)c(O)c(-c2nc3ncccc3o2)c1 | . | 8%[46.1 µM] | 4%[46.1 µM] | .
Cc1cccc(Nc2cc(C)nc3ccccc23)c1 | -7 | ? | ? | -2
CCOC(=O)N1CCN(C(=O)COC(=O)c2ccc(N(C)C)cc2)CC1 | . | 2.5µM* | 22% | .
COC(=O)c1cc(NC(=O)c2cccc([N+](=O)[O-])c2C)ccc1Cl | 19 | ? | ? | 4
O=C(NCc1csc(-c2ccccc2)n1)c1ccco1 | 60* | -1% | 5% | 27*
O=C(CC1(CC2=NS(=O)(=O)c3ccccc3N2)CCCC1)NCCc1ccccc1 | 18 | . | . | 8.5*
Cc1cc[n+](-c2[nH]c(=O)sc2/C=N/N=C(\[O-])c2ccncc2)cc1 | -4 | . | . | -7
Cc1noc(C(=O)Nc2cccnc2)c1Cl | -9 | . | . | -6
COc1ccc(/C=C/C2=NNC(=O)CC2)cc1 | 66 | 1% | ? | 27*
C/C(=N\Nc1cccc2cccnc12)c1ccccc1O | 46* | ? | ? | 36*
COC(=O)C1=C(C)[C@@H](O)[C@@H](C)[C@](C)(c2cc(OC)c(C)c(OC)c2COc2ccccc2)O1 | . | 3%[14.3 µM] | 6%[14.2 µM] | .
O=C(COC(=O)c1ccccn1)c1ccc([N+](=O)[O-])cc1 | 41* | . | . | 10
Cc1cc(C(=O)Nc2cc(C(C)(C)C)on2)c(C)o1 | 48 | . | . | 39*
C/C(=N/NC(=O)CN1CCN(S(=O)(=O)c2ccc(Br)cc2)CC1)c1ccco1 | -8 | -5% | -10% | -1
CC(C)(C)c1ccc(OCCCC(=O)N2CCOCC2)cc1 | 55* | . | . | 40*
Cc1cccc(NC(=O)c2ccc3c(c2)OCCO3)c1 | 41* | ? | 7.9µM* | 31
O=c1nc2n(c3ccccc13)Cc1ccccc1-2 | -3 | . | -2% | -1
CCc1c(C)sc(NC(=S)N2CC(C)OC(C)C2)c1C(=O)OC (centres undefined) | 3 | . | . | -1
COc1ccc(NC(=O)N2CCc3ccccc3C2)c(OC)c1 | 36* | . | . | 16*
CCc1cc2cc(C(=O)N3CCN(Cc4ccccc4)CC3)sc2s1 | 49* | -25% | -6% | 22*
COc1cc(NC(=O)CCc2c(C)nn(-c3ccc(N4CCOCC4)nn3)c2C)cc(OC)c1OC | 2 | ? | 1%[46.1 µM] | 2
CCOc1ccc(NS(=O)(=O)c2cc(C(=O)N3CCN(c4ccccc4O)CC3)ccc2Cl)cc1 | . | -5% | -21% | .
CC(C)C(CCNCc1ccccn1)c1ccc(Cl)cc1 (centres undefined) | 3 | -29%[46.1 µM] | ? | -3
SMILES | Shiga inhibitor | Lassa entry inh | Marburg entry inh | Cycloheximide cs
CC(C)NC(=O)NC(=O)COC(=O)c1cc[n+]([O-])cc1 | 2 | 2% | 13%[46.1 µM] | -4
CCn1nc(NC(=O)c2ccco2)c2cc3cc(C)ccc3nc21 | 28 | -30% | ? | 9.8*
COC(=O)C/C=N/N=C1/NC(=O)/C(=C/C(=O)O)S1 | 28 | . | . | -1
O=S(=O)(N/N=C\c1ccccc1O)c1ccc(Cl)cc1 | 51 | . | . | 27*
CN(Cc1c(F)cccc1Cl)C(=O)c1ccc2ccccc2n1 | 12 | -12%[46.1 µM] | -19%[46.1 µM] | 4
CC(C)n1ncc(N2CCOCC2)c(Cl)c1=O | 8 | . | . | 14*
O=CNC1c2ccccc2CCc2ccccc21 | . | 10%[46.1 µM] | ? | .
CC/C(=N\NC(=O)c1csc(C)c1C)c1cccs1 | 95* | ? | ? | 37*
O=C(/C=C/c1ccccc1[N+](=O)[O-])Nc1ccccc1 | 101* | . | . | 36*
COC(=O)N1C(=O)[C@](c2ccc(OC)cc2)(C(C)C)N1C(=O)OC | 14 | . | . | 10*
CN(CC(=O)Nc1ccc(Cl)cc1)C1CCCCC1 | -8 | . | . | 9
Cc1ccc(C(=O)Nc2ccc(Cl)c(-c3nc4ncccc4o3)c2)c(C)c1 | . | 4%[46.1 µM] | -3%[46.1 µM] | .
COc1ccccc1C(=O)N/C(=N/c1nc(C)cc(C)n1)Nc1ccccc1 | 16 | -9%[46.1 µM] | ? | 12*
CCOc1ccc(NC(=O)c2[nH]c(C)c(C(C)=O)c2C)cc1 | 43* | . | . | 31*
O=C(/C=C/c1ccoc1)c1ccccc1O | 97* | 1% | -3% | 44*
COc1cccc(CNC(=O)CCCCCn2c(=O)[nH]c3cc(OC)c(OC)cc3c2=O)c1 | . | -15%[46.1 µM] | -1%[46.1 µM] | .
O=C(N=C1SC2CS(=O)(=O)CC2N1Cc1ccc(Cl)cc1)C1CC1 (centres undefined) | -4 | 12%[46.1 µM] | -17%[46.1 µM] | -2
O=C(CCC1CCCC1)N1CCc2c([nH]c3ccccc23)C1c1ccc(F)cc1 (centres undefined) | . | 5µM* | . | .
CCc1nn(CC(=O)N2CCN(c3cccc(C(F)(F)F)c3)CC2)c(=O)c2cccn12 | . | 2%[46.1 µM] | ? | .
